# NPC1 prom act = NPC1 promoter activation; Potency, µM (top dose mostly 9.22 µM), inactives show top-dose activation, usual class: activators; Huh7 NPC1 promoter luciferase reporter, 24 h; actives 2.4% (n = 320,000); note: % of control where 0% means no effect; nearly all actives have a fitted effect of over 60% in size
#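 Huh7 reporter cells (NPC1 promoter driving luciferase) are dosed with compound for 24 h at 37 °C, 5% CO2; luciferase detection reagent is then added and luminescence measured after 10 min at ambient temperature.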
# ELG1 DNA repair = ELG1-dependent DNA repair inhibition; actives 2.3% (n = 330,000); HEK293T ELG1-luciferase reporter, luminescence, 16 h; DNA damage induced by 5-fluorouridine; Potency, µM (series often up to 46.1 µM), for the others: at the top dose activity change, negative = inhibition, hits mostly inhibitors; note: % is set by controls: 0 for no effect and ±100 for the full control effect; nearly all actives have a fitted effect of over 55% in size
#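 Reporter activity after DNA damage by 5-fluorouridine is monitored. Compound-treated cells incubate 16 hr at 37 °C, then ONE-Glo is added for 30 min before luminescence reading.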
# FLuc modulator = inhibits or activates purified firefly luciferase, miR-21 counter-screen. purified FLuc, Km substrates, luminescence inhibition. Potency, µM (titrated, usually from 57.5 µM), for the others: top-dose activity change, negative = inhibition, hits mostly inhibitors. actives 6.9% (n = 360,000);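 note: plate controls were vehicle for no effect and reference inhibitor for full effect; nearly all actives have a fitted effect of over 55% in size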
# Target sequence (P08659 whole entry, looked up): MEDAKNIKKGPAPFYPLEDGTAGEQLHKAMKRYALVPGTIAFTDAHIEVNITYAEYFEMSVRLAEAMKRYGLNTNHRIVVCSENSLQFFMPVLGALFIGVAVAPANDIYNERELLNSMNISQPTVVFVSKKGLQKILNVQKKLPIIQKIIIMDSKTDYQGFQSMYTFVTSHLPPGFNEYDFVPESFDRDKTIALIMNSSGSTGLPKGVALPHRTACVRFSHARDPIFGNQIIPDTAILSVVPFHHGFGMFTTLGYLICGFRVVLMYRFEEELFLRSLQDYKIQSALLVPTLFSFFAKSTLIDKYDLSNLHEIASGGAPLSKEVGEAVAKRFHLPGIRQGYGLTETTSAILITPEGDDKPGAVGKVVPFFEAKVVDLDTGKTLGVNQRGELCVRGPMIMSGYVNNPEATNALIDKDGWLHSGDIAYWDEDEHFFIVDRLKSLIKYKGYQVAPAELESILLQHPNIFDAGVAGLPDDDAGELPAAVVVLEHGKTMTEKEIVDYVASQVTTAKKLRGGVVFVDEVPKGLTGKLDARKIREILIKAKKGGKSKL
#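 Purified P. pyralis luciferase (10nM final) with 10uM D-luciferin and 10uM ATP (Km levels) in 50mM Tris acetate pH 7.5, 10mM Mg acetate, 0.01% Tween-20, 0.05% BSA; qHTS 6-point titration, ~60 µM downward; luminescence read.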
# Rab9 prom act = activators of Rab9 promoter | Huh7 Rab9 promoter-luciferase reporter, luminescence, 24 h | actives 2.8% (n = 320,000) | Potency, µM (highest dose often 9.22 µM), for the others: at the top dose activation, negative = inhibition, usual class: activators | AID 485297; note: % of control where 0% means no effect; nearly all actives have a fitted effect of over 60% in size
#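 Promoter activation is measured as luciferase luminescence in Huh7 cells stably transfected with a Rab9 promoter–luciferase construct, following 24 h compound exposure at 37 °C and 10 min reagent incubation at ambient temperature.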
# SMN2 splice enh = enhancers of SMN2 splice variant expression; actives 2.8% (n = 210,000); Potency, µM (doses to about 46.1 µM), inactives show at the top dose activity change, positive = activation, hits mostly activators; HEK293 SMN2-luciferase splicing reporter, luminescence, 30-36 h; note: % of control where 0% means no effect; nearly all actives have a fitted effect of over 55% in size
#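 HEK293 cells carry an SMN2 […]–luciferase reporter in which exon 7 inclusion puts luciferase in frame. Cells were plated 10-12 h before compound addition, then incubated 30-36 h at 37C. ONE-Glo luminescence was read; sodium butyrate at 4.5 mM final served as control.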
# ELG1 genotoxic = genotoxicity induction in ELG1-luciferase HEK293T cells | HEK293T ELG1-luciferase reporter, luminescence, 16 h | Potency, µM (titrated, usually from 46 µM), inactives show at the top dose activity change, positive = activation, hits mostly activators | actives 1.3% (n = 330,000); note: % of control where 0% means no effect; nearly all actives have a fitted effect of over 60% in size
#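 After overnight (16 hr) compound treatment at 37 °C, ELG1-luciferase HEK293T cells were lysed with ONE-Glo; luminescence quantified 30 min later at room temperature.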
# An asterisk follows results filed as active; ? = inconclusive; . = not tested or not shown; [ ] = dose if it differs, or a comment. This is a sample that favours compounds with a hit; in the whole collection about 9.4% have one here. Calls come from the whole dose curve; as a rule, active = well fitted curve in the direction sought with a large enough effect; inconclusive = small, poorly fitted or top-dose-only effect, or another doubt; inactive = no such curve, though single readings can be large; an effect the other way counts as inactive or inconclusive. Potency is the fitted concentration of half-maximal effect.
SMILES,NPC1 prom act,ELG1 DNA repair,FLuc modulator,Rab9 prom act,SMN2 splice enh,ELG1 genotoxic
C/C(CCC(C)C)=N\Nc1cc(C)c2ccccc2n1,-9%,5%,12µM*,4%,2%,-1%
Cc1nc(NC(=S)NC(=O)COc2ccccc2Cl)ccc1Br,-1%,13%,-1%,-3%,-13%,-2%
COC(=O)c1ccccc1NC(=O)c1cc(-c2ccco2)on1,24%,-6%,-2%,?,.,4%
c1ccc(-c2cn3c(n2)SCC3)cc1,17%,?,?,21%,22%,8%
CCCS(=O)(=O)Nc1cc(-c2cn3ccc(C)cc3n2)ccc1C,.,.,9.5µM*,.,15%,.
Cc1ccc(-c2nnc(N)s2)cc1,25%,?,13µM*,23%,?,?
COc1ccc(C(=O)/C=C/c2ccccc2F)c(OC(=O)c2ccc([N+](=O)[O-])cc2)c1,?,?,?,?,-6%,?
Cc1ccc2cc(C#N)c(NCCNC(=O)C3CC3)nc2c1C,-4%,21µM*,-1%,-8%,.,-14%
O=C(CSc1nc(-c2ccc(F)cc2)cs1)N1CCOCC1,29%,?,?,?,62%,18µM*
O=C(CSc1nc2ccccc2s1)N/N=C/c1ccc(C(=O)O)cc1,-1%,16%,27µM*,-2%,12%,1%
COc1cccc(-c2cc3nc(-c4ccccc4)cc(N4CCCC(O)C4)n3n2)c1 (stereo not drawn),-5%,16µM*,-15%,0%,.,-11%
C/C(=N\NC(=O)c1c(Cl)c(C)nn1C)c1ccc(NC(=O)c2ccncc2)cc1,1%,?,4%,-3%,-57%,-2%
CCOc1ccc2nc(SCC(=O)N3CCCCCC3)c(C#N)cc2c1,4%,-22%,0%[2.3 µM],1%,21%,-7%
Cn1c(=O)c2[nH]c(/N=N\N3CCN(CCO)CC3)nc2n(C)c1=O,.,.,.,.,-5%[9.22 µM],.
CCCC(=O)Nc1nc(-c2ccc3c(c2)OCCO3)cs1,1.8µM*,?,6µM*,3.2µM*,8.9µM*,2.6µM*
COc1ccc(CCNC(=O)CSc2nc(-c3ccc(F)cc3)cc(C(F)(F)F)n2)cc1OC,.,.,3%,.,28%,.
CC(C)CC(=O)Nc1ccc(Nc2ccccc2)cc1,2%,21%,19µM*,12%,15%,-4%
Cc1nc(-c2ccc(C)c(S(=O)(=O)N3CCC(C(=O)NCc4ccc(F)cc4)CC3)c2)no1,.,.,-6%,.,.,.
COc1ccc2cc(C(=O)N/N=C/c3sc4ccccc4c3O)ccc2c1,-3%,18%,13µM*,-14%,-106%,?
Cc1ccc(CNC(=O)Cn2ncn3cccc3c2=O)cc1,?,?,13µM*,2.5µM*,.,?
CC(C)(CNC(=O)c1ccc(-c2ccccc2Cl)o1)N1CCOCC1,?,?,?,?,.,13µM*
Cc1cccc(CNC(=O)Cn2c(-c3cccs3)cc3ccccc32)c1,.,.,2%,.,.,.
CCc1ccc(Nc2ncnc3nc[nH]c23)cc1,2.2µM*,?,11µM*,2µM*,.,?
CCOC(=O)c1oc2nc3c(cc2c1N)CCCC3,1.4µM*,?,5.4µM*,1.4µM*,.,?
CCc1ccc(C(=O)N/N=C/c2cccc3ccccc23)nc1,25%,?,5.4µM*,30%,?,?
COc1ccc(C(=O)N2CCC3(CC2)CN(C(=O)Nc2cccc(C#N)c2)C3)cc1,.,.,.,.,-27%,.
CC(=O)Nc1ccc(S(=O)(=O)NC2=NCN(C(C)C)CN2)cc1,.,.,-2%,.,15%,.
CCCCCCN1C=CC(=C2C(=O)c3ccccc3C2=O)C=C1,?,?,0.21µM*,0.11µM*,.,0.18µM*

# Screening results as filed in PubChem.
